# Measured values from the supplement of paper PMC3334620.
# Whole data set: some 33,000 sequences, median “E-score (-0.5 to 0.5)” near -0.0034, cut for the highest 2% near 0.25. For the sample, the highest values were picked, then their nearest neighbours and some sequences at random.
# Target: T1, Yap3 (UniProt P38749)
# T1 sequence: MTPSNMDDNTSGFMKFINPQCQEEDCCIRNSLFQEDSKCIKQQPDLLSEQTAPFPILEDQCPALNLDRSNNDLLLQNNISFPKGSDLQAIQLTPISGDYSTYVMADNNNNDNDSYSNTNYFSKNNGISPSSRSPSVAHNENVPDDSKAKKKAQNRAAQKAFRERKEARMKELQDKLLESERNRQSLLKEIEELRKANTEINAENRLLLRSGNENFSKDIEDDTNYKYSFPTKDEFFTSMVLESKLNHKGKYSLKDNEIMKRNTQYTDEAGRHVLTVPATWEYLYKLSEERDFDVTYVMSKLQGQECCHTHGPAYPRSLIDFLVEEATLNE
# Assay: PBM E-score (8-mer binding enrichment) (E-score (-0.5 to 0.5)); higher = stronger / more preferred TF binding
# Settings: protein concentration: 100 nM; construct: GST-full length
# Experimental: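 Universal 'all 10-mer' protein binding microarrays (Agilent AMADID 015681) probed with GST-tagged S. cerevisiae TFs (full-length or DBD) made by in vitro transcription/translation (PURExpress), about 100-200 nM. Bound TF was detected with fluorescent anti-GST. Each ungapped 8-mer (which stands for itself and its reverse complement) is scored by the PBM enrichment score (E-score), a modified Wilcoxon-Mann-Whitney statistic from -0.5 to +0.5, computed with the Universal PBM Analysis Suite. Scale: above 0.35 generally sequence-specific binding.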
row,Sequence,PBM E-score
1,ACCCCTTC,-0.182
2,AGTAATCA,0.117
3,TGAGTAAA,0.161
4,CTTTAGTA,0.0328
5,CTTGGTAC,0.172
6,GTTGTTTA,0.273
7,AACTATTC,0.125
8,CCTGCGCA,-0.158
9,CTTATGAA,0.0398
10,ATGTACCA,-0.0322
11,CACCTTCA,0.014
12,AATCCTCC,-0.0151
13,AATAGCCG,0.0258
14,AAATAATG,0.24
15,CCTGTTCC,-0.0284
16,AATAGTTC,0.156
17,ATACTTCG,-0.0772
18,ACCTGGTC,-0.115
19,CTCCTATA,-0.191
20,TAACATAA,0.337
21,CACAACAA,0.0683
22,ATAATTCC,0.163

row,Sequence,PBM E-score
1,CTTAGTCA,0.373
2,ACATCTTC,0.0249
3,GTCCCTTA,0.179
4,CAAACGAA,0.0114
5,AAGTATGA,0.0367
6,CACAGTAA,0.265
7,AATTTAAG,0.106
8,CATTAGCA,0.0386
9,CTAAGTAC,0.016
10,AGCAAGTG,-0.0827
11,GGCTTGAA,0.0362
12,ATTATCGG,-0.0264
13,CATGAATA,0.0196
14,TTGTACAA,0.185
15,AGGTTTCA,0.0131
16,CGGTTCGA,0.0689
17,CTATTTGA,0.27
18,CATATAAG,0.113
19,GGGTAAAC,0.0445
20,TCGGTTAA,0.168
21,AACGATAG,0.116
22,AATGTAAT,0.253

row,Sequence,PBM E-score
1,AATATTAC,0.31
2,CAAGCTAG,-0.0475
3,AATAATTG,0.203
4,ATAATATA,0.307
5,AGTCATGG,0.0946
6,CATACGTA,0.156
7,AGTTGATC,0.0597
8,CATAGTAA,0.198
9,ACCATATA,0.285
10,ATCGTATG,0.0469
11,AGTCGCGA,0.272
12,ATATTTTG,0.157
13,ATTTGATC,-0.0998
14,AGTACGTG,-0.0755
15,AGAATTAT,0.197
16,GTTTAGTA,0.275
17,AATTGGGC,0.0215
18,AAATGATC,-0.129
19,CCAATTAC,0.274
20,AAGACAAG,0.045
21,ACGTAGTC,-0.262
22,ATTTCATA,0.239

row,Sequence,PBM E-score
1,AATAGCGA,0.24
2,GTATCAGA,-0.0367
3,CCAGCAAA,0.0803
4,CACGGATA,0.291
5,ACAAAACG,0.173
6,CATTTCCC,0.293
7,GTGTAACA,-0.00489
8,AATTAGAT,0.245
9,ACCCATCT,0.0208
10,CAATATGG,-0.00272
11,CCTTATTC,0.0232
12,CGCTGGTC,-0.307
13,CTCACGAA,0.05
14,AATGAGTA,0.33
15,AGTAACTG,0.0876
16,AATGCTCT,-0.0877
17,ATTATGCC,0.119
18,CTGACGTA,0.0592
19,CTACTAGC,0.097
20,ACAAGAAT,0.1
21,AAAATATC,0.257
